21 compounds from PubChem BioAssay (NCI) can be followed below.

About 79,000 compounds went through this panel and 15% of them were active in at least one assay; those are over-represented in the sample as a whole. Values without a mark were called inactive. Calls of active or inactive are those of the source. Cut-off read from the data, not from the text of the source: active = growth inhibition above about 70%; inactive = the rest.

A short description of assay [1]: NCI Yeast Anticancer Drug Screen. Data for the rad50 strain (AID 155).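 Note: 0% = growth of vehicle-only cultures of the same strain.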 Particulars: S. cerevisiae rad50 strain growth inhibition; at 50.0 µM; hits give high values. A digest of the protocol:
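Relative growth inhibition (compound vs vehicle) was measured in yeast with a defined repair-gene alteration.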

Assay [2] in a line: NCI Yeast Anticancer Drug Screen. Data for the mec2-1 strain (AID 157). Particulars: S. cerevisiae mec2-1 strain, at 50.0 µM, hits give high values. The procedure, abridged: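 Mutant yeast (mec2-1) grown with compound; growth inhibition relative to vehicle control reported.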
Assay [3] in a line: NCI Yeast Anticancer Drug Screen. Data for the sgs1 mgt1 strain (AID 161).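 Note: 0% = growth of cultures given vehicle only.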 Particulars: S. cerevisiae sgs1 mgt1 strain, at 50.0 µM, hits give high values. A digest of the protocol: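 Compounds are added to genetically altered yeast, and growth is compared with cultures given vehicle alone to give percent inhibition.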
The nature of assay [4]: NCI Yeast Anticancer Drug Screen. Data for the cln2 rad14 strain (AID 165).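 Note: 0% = growth equal to vehicle treated cultures.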 Particulars: S. cerevisiae cln2 rad14 strain, at 50.0 µM, hits give high values. A digest of the protocol: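 Readout is yeast growth inhibition versus vehicle-treated controls, using a strain with cln2 and rad14 alterations exposed to compound.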
The nature of assay [5]: NCI Yeast Anticancer Drug Screen. Data for the bub3 strain (AID 167). Particulars: S. cerevisiae bub3 mutant strain, at 50.0 µM, hits give high values. The procedure, abridged: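 Screening used yeast with an engineered genetic alteration affecting cell cycle control. Compound-exposed cultures were compared with vehicle cultures, and reduced growth was taken as inhibition.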

Assay [6] can be described thus: NCI Yeast Anticancer Drug Screen. Data for the mlh1 rad18 strain (AID 175). Particulars: S. cerevisiae mlh1 rad18 strain growth inhibition; at 50.0 µM; hits give high values. A digest of the protocol: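 Genetically defined yeast (DNA repair-deficient) exposed to compounds; growth inhibition determined relative to vehicle.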

Turning to `O=C(O)C1CSCN1` (stereo unspecified), the growth inhibition is -3.85% in assay [1]; -22.9% in assay [2]; -3.2% in assay [3]; 1.1% in assay [4]; 1% in assay [5]; 18.3% in assay [6].

For the compound `CCCCNC(=O)c1ccccc1C`, the growth inhibition was 4.8% in assay [1]; 4.7% in assay [2]; -6.7% in assay [3]; -34.9% in assay [4]; 2.25% in assay [5]; 1.35% in assay [6].

Turning to `Nc1ccc(C(=O)NN2C(=O)C(Cl)C2c2ccc(O)cc2)cc1` (stereo unspecified), the growth inhibition in assay [1] was -1.75%; in assay [2] it was -1.45%; in assay [3] it was -17.2%; in assay [4] it was -3.05%; in assay [5], 4.8%; in assay [6], -25.6%.

Regarding `C/C(=N\O)c1cccs1`, the growth inhibition in assay [1] is 3.8%; in assay [2], -4.05%; in assay [3] it was -6%; in assay [4], -8.9%; in assay [5] it was -0.25%; in assay [6], -1.4%.

In the case of `c1ccc2c(c1)ccc1c3ccccc3ncc21`, the growth inhibition was 62.8% in assay [1]; 27.8% in assay [2]; 32.6% in assay [3]; 35.5% in assay [4]; 0.75% in assay [5]; 23.1% in assay [6].

Turning to `N#C/C(=C/c1cccnc1)C(=O)c1ccccc1`, the growth inhibition in assay [1] was -6.1%; in assay [2], -18.9%; in assay [3] it was 1.3%; in assay [4] it was 12.6%; in assay [5], -22.6%; in assay [6], 7.15%.

As for `CCCC1c2c(ccc3ccccc23)Oc2ccc3ccccc3c21`, the growth inhibition in assay [1] was -36.1%; in assay [2] it was 2.4%; in assay [3], -19.6%; in assay [4], -2%; in assay [5] it was -13.7%; in assay [6] it was -1.35%.

As for `O=C1/C(=C/c2ccccc2)SC(=S)N1C1c2ccccc2Oc2ccccc21`, the growth inhibition in assay [1] is 35.4%; in assay [2], 14.6%; in assay [3], 53.8%; in assay [4], 38.8%; in assay [5], 5.25%; in assay [6], 30.1%.

Regarding `S=C(Nc1ccccc1)Nc1ccccc1S`, the growth inhibition is -15.4% in assay [1]; -19.8% in assay [2]; 6.75% in assay [3]; -20.4% in assay [4]; 14.7% in assay [5]; -18.9% in assay [6].

`COc1ccc2nc3cccc([N+](=O)[O-])c3c(NCCC(=O)O)c2c1`: the growth inhibition in assay [1] is 56.1%; in assay [2], -18.9%; in assay [3], 49.9%; in assay [4], 26.8%; in assay [5] it was -5.25%; in assay [6], 25.8%.

`COC(=O)C1=NOC(Cc2ccccc2)C1` (stereo unspecified): the growth inhibition in assay [1] was 10.3%; in assay [2] it was 6.95%; in assay [3] it was 0.15%; in assay [4], -35.4%; in assay [5] it was 6.45%; in assay [6] it was -4.85%.

Turning to `CC(c1ccc(O)cc1)c1cc2c(cc1OCCO)OCO2` (stereo unspecified), the growth inhibition was 99.3% (active) in assay [1]; 99% (active) in assay [2]; 99.4% (active) in assay [3]; 99.3% (active) in assay [4]; 99.5% (active) in assay [5]; 99.1% (active) in assay [6].

On to `CC(=O)Nc1c(F)cc(F)cc1[N+](=O)[O-]`, for which the growth inhibition in assay [1] is -28.4%; in assay [2], -3.4%; in assay [3] it was -12.4%; in assay [4] it was -16.8%; in assay [5], -18.8%; in assay [6], 10.3%.

For the compound `FC(F)(F)c1cc(-c2ccc(C3Nc4ccccc4-n4cccc43)o2)cc(C(F)(F)F)c1` (stereo unspecified), the growth inhibition was 11.7% in assay [1]; -23.4% in assay [2]; 24.2% in assay [3]; 6.65% in assay [4]; 25.4% in assay [5]; 30.3% in assay [6].

Take `CCCOC(=O)Nc1cccc(Cl)c1`: the growth inhibition in assay [1] is 49.5%; in assay [2] it was -8.7%; in assay [3], 13.6%; in assay [4], -9.95%; in assay [5], -9.35%; in assay [6] it was 12.4%.

For the compound `O=C(O)COc1ccc(I)cc1I`, the growth inhibition in assay [1] was 23.3%; in assay [2], -8.05%; in assay [3], -4.85%; in assay [4], -37.5%; in assay [5], 23.6%; in assay [6], 19.2%.

Regarding `O=C(c1ccccc1)N1CC2CCC1CN2C(=O)c1ccccc1`, the growth inhibition in assay [1] is 15.8%; in assay [2], 15.2%; in assay [3] it was 4%; in assay [4], 6.95%; in assay [5], 42.7%; in assay [6], -8.45%.

With `COc1ccc(/C=N/Nc2nc3ccccc3s2)cc1`, the growth inhibition in assay [1] was 7.9%; in assay [2] it was -3.15%; in assay [3], -3.15%; in assay [4], -41.4%; in assay [5], 1%; in assay [6] it was 25.6%.

In the case of `O=C(CCBr)NC(=O)OC/C=C\c1ccccc1`, the growth inhibition in assay [1] is 7.7%; in assay [2] it was 34.8%; in assay [3], 12.2%; in assay [4], 8%; in assay [5], 5.1%; in assay [6], 15.2%.

As to `Cc1cn(CCCSCC2OC3OC4C(CO)OC(OC5C(CO)OC(OC6C(CO)OC(OC7C(CO)OC(OC8C(CO)OC(OC9C(CO)OC(OC2C(O)C3O)C(O)C9O)C(O)C8O)C(O)C7O)C(O)C6O)C(O)C5O)C(O)C4O)c(=O)[nH]c1=O` (stereo unspecified), the growth inhibition is -21.6% in assay [1]; -9.35% in assay [2]; -18.4% in assay [3]; 0% in assay [4]; -1.85% in assay [5]; -14.2% in assay [6].

On to `COc1ccc(/C=C/C(=O)O)cc1OC`, for which the growth inhibition is -1.65% in assay [1]; -12% in assay [2]; 11.7% in assay [3]; -1% in assay [4]; 12.3% in assay [5]; -0.65% in assay [6].
